This is part of a sample that, as a whole, favours compounds with a hit. Of some 83,000 tested, about 20% had one in any assay.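 Percent growth is the endpoint: 0 to 100 indicates growth inhibition (40 means 60% inhibition), 0 means no net growth, and negative values indicate cell death.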 A number with no mark means an inactive call. Activity calls are given as the source filed them. How the source made its calls: active means growth percent below 10; inactive means the rest.

This assay deals with SNB-75 CNS. Nature of the assay: NCI-60 one-dose screen, 48 h (100 = growth as untreated, 0 = no growth, -100 = all killed). The note with it: 10 µM unless noted.
In the case of `Cc1ccc(S(=O)(=O)c2nc(S(=O)(=O)c3ccc(C)cc3)c(Cl)s2)cc1`, the growth was 108%.
Then `CCCCSc1nc(Nc2ccc(C(C)=O)cc2)c(C#N)c(-c2ccc(OC)cc2)n1`, with 93%.
With `CCOC(=O)C1=C(N)N(c2ccccc2)C2=C(C(=O)CC(C)(C)C2)C1c1ccc([N+](=O)[O-])cc1` (stereo not drawn), the growth is 104%.
In the case of `Cc1cccc(Nc2nc3ccccc3nc2/C=C/c2ccc(F)cc2)c1` it was 91.9%; in that of `Cc1cccc(NC(=O)CN2CCN(c3ncnc4c3cnn4-c3ccccc3)CC2)c1`, 100%; in that of `Cn1cc(-c2cc3nc(-c4c[nH]c5ccc(Br)cc45)cc(N)n3n2)c2ccccc21`, -64.5% (active).
For the compound `C#CCOc1ccc(/C=N/Nc2nc(-c3cc4cc(OC)ccc4oc3=O)cs2)cc1OC`, the growth is 102%.
With `CC1(C)CC[C@]2(C(=O)O)CC[C@]3(C)C(=CCC4[C@@]5(C)C[C@@H](O)[C@@H]6OC(c7ccc(F)cc7)OC[C@@]6(C)C5CC[C@]43C)C2C1` (stereo partly drawn), the growth was 82.3%.
In the case of `O=C(NN1C(=O)/C(=C/C=C/c2ccc([N+](=O)[O-])o2)SC1=S)c1cccc(O)c1` it was -71.3% (active); in that of `Cc1ccc(C(=O)NN2C(=O)/C(=C/C=C/c3ccc([N+](=O)[O-])o3)SC2=S)cc1`, -85% (active); in that of `N/C(=N\c1nc2ccccc2s1)NC(=O)Nc1c(Cl)cccc1Cl`, 27.7%.
Take `O=C(CN1C(=O)/C(=C/c2ccccc2Cl)SC1=S)N1CCOCC1`: the growth is 109%.
As for `CN(C)c1nc(NCCNS(=O)(=O)c2ccc(C3=Nc4c(N)nc(N)nc4NC(c4ccc(C(F)(F)F)cc4)C3)cc2)nc(Nc2ccc(F)cc2)n1` (stereo not drawn), the growth is 31.7%.
Then `O=C(CSc1nc2ccccc2c(=O)[nH]1)NCCN1CCCCC1`, with 79.1%.
Turning to `Cn1cc(-c2nnc(N)nc2-c2c[nH]c3ccc(Br)cc23)c2cc(Br)cnc21`, the growth is 32%.
For the compound `O=C(O)Cn1c(O)c(/C=C2/C=c3cc4c(cc3=NC2=O)OCCO4)sc1=S`, the growth was 101%.
Take `N/C(=N\c1nc2ccccc2s1)NC(=O)Nc1ccc(Cl)cc1Cl`: the growth was -68.8% (active).
In the case of `Cc1ccc(-c2nc(C#N)c(S(=O)(=O)N3CCN(S(=O)(=O)c4ccccc4)CC3)o2)cc1`, the growth is 103%.
As to `COc1cccc(-c2nc(Nc3ccc(S(N)(=O)=O)cc3)c3ccccc3n2)c1`, the growth is 61.1%.
Then `COc1ccc(/C=C/c2nc3ccccc3n3c(-c4ccc(Cl)cc4)nnc23)cc1`, with 61.2%; and `CNS(=O)(=O)c1ccc(Nc2ccc(C(F)(F)F)cc2)c(-c2cn(C)cn2)c1`, with 90.9%; and `CCS(=O)(=O)N1CCCC(C(=O)Nc2nc3ccc(NC(=O)c4ccc(F)c(OC)c4F)cc3s2)C1` (stereo not drawn), with 62.5%.
Then `C#CCOc1cc(N(CC)CC)ccc1C(C(=O)NC(C)(C)C)N(C(=O)C1CCc2cc(F)ccc2O1)c1cc(C)cc(C)c1` (stereo not drawn), with 45.7%; and `C#CCOc1ccc(/C=N/Nc2nc(-c3ccc(Cl)cc3)cs2)cc1OC`, with 80.1%; and `O=C(COc1ccc2c(c1)CCCC(=O)N2)NCc1ccccc1`, with 92.9%.
`CN(C)c1nc(NCCNS(=O)(=O)c2ccc(C3=Nc4c(N)nc(N)nc4NC(c4ccccc4)C3)cc2)nc(Nc2ccc(F)cc2)n1` (stereo not drawn): the growth is 62.5%.
In the case of `CC1(C)CC[C@]2(C(=O)O)CC[C@]3(C)C(=CCC4[C@@]5(C)C[C@@H](O)[C@@H]6OC(c7ccccc7F)OC[C@@]6(C)C5CC[C@]43C)C2C1` (stereo partly drawn), the growth is 29.1%.
Regarding `Cc1cccc(-c2nc(Nc3ccc(C)c(S(N)(=O)=O)c3)c3ccccc3n2)c1`, the growth was 91.5%.
In the case of `COC(=O)C[C@](O)(CCCC(C)(C)O)C(=O)O[C@H]1C(OC)=C[C@@]23CCCN2CCc2cc4c(cc2[C@@H]13)OCO4` it was -48.9% (active); in that of `Cn1cc(-c2cc(N)n3nc(-c4cn(C)c5ccccc45)cc3n2)c2cc(Cl)ccc21`, -44% (active); in that of `CC1(C)CC[C@]2(C(=O)O)CC[C@]3(C)C(=CCC4[C@@]5(C)C[C@@H](O)[C@@H]6OC(c7ccco7)OC[C@@]6(C)C5CC[C@]43C)C2C1` (stereo partly drawn), 72.2%.
Then `Cn1cc(-c2cc3nc(-c4c[nH]c5ccc(Cl)cc45)cc(N)n3n2)c2ccccc21`, with -67.5% (active).
In the case of `COc1ccc(Cc2nn(CC(=O)N/N=C/c3ccc(F)cc3)c(=O)c3c(C)noc23)cc1` it was -17.4% (active).

Values taken from PubChem BioAssay (NCI).
